# Shown are actives, neighbours in structure and some others; about 4.9% of the full set was active somewhere.
# Beta apoptosis – blocks beta cell apoptosis; INS-1E cytokine-induced death, ATP luminescence, 48 h; percent of positive-control rescue, neutral wells zero; protection from apoptosis, % (concentration not given with the values); 0.8% of 300,000 active; AID 435005;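 active = Every replicate reaches about 75%, or at least half do and their mean reaches it too, limit read from the data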;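 also: 0% = cytokine-treated negative control wells and 100% = positive control rescue; higher means more ATP so stronger rescue from cytokine killing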
# Calb FLC – affects C. albicans growth with fluconazole | growth inhibition, % (test concentration not listed) | C. albicans CaCi-2 (fluconazole-resistant clinical isolate) + fluconazole, Alamar Blue growth, 48 h | 0.57% of 300,000 active | AID 1979;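 active = growth inhibition above about 58% in most replicates, limit read from the data, passing the limit was not always enough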;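 also: all wells also contain fluconazole at 8 µg/ml as a sub-toxic cotreatment; 0% = median of DMSO wells and 100% = median of geldanamycin control wells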
# CSC inhib – blocks cancer stem cells; cancer stem cell-like cells viability, luminescence; inhibition, % at 7.5 µM; 1.1% of 300,000 active; in the data active = inhibition above about 75%; tested in HMLE shEcad cells
# Mdm2-MdmX inh – human Mdm2/MdmX binding inhibition; O15151+Q00987; SaOS-2 split-luciferase Mdm2/MdmX complementation, luminescence; inhibition, % at 8 µM; 3% of 330,000 active; AID 485346;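 active = inhibition of at least 50% at 8 µM in the primary screen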
# PP1 counter – PP1-alpha (human) inhibition in PP5 counter-screen. P62136. purified PP1alpha, OMFP fluorescence. inhibition, % at 6.7 µM. 0.9% of 320,000 active;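 active = inhibition above the mean inhibition of all tested compounds plus 3 SD, computed separately for each screening campaign, cut at about 15% in these data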
# Target sequence (P62136 whole entry, looked up): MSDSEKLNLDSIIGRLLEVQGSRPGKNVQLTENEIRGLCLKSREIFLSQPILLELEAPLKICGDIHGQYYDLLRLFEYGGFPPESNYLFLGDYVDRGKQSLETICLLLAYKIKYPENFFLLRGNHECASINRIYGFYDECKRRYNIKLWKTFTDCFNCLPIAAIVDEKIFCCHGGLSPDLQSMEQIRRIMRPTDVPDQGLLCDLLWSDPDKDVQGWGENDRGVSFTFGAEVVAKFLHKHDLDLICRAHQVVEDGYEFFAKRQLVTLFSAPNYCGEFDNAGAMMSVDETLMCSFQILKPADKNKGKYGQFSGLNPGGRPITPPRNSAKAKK
# PP5 primary – PP5 (human) phosphatase inhibition; P53041; purified PP5c, OMFP substrate fluorescence; inhibition, % at 6.7 µM; 0.18% of 320,000 active; AID 1987;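 active = inhibition above the campaign's mean inhibition across all tested compounds plus 3 SD, cut at about 9.5% in these data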;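 also: 0% = DMSO only and 100% = 100 µM cantharidin control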
# Mdm2-MdmX conf – confirmation of human Mdm2/MdmX interaction inhibitors; shares compounds with Mdm2-MdmX inh; Mdm2-MdmX binding, luminescent assay; inhibition, % at 8 µM; 55% of 10,000 active; AID 489028; in the data active = inhibition above about 40%
# Full FLuc ctr – counter-screen for Mdm2/MdmX inhibitors: full-length luciferase | shares compounds with Mdm2-MdmX inh | SaOS-2 full-length luciferase counterscreen, luminescence | inhibition, % at 8 µM | 77% of 6,200 active | AID 504607;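 active = mean inhibition at 8 µM reaching about 37%, which flags the compound as non-specific, limit read from the data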;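 also: p53-null SaOS-2 cells with luciferase driven by a doxycycline-inducible promoter; compound on cells about two nights before reading with doxycycline added after day one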
# * hit, by the source's call; ? = inconclusive; / = not tested or not shown.
SMILES,Beta apoptosis,Calb FLC,CSC inhib,Mdm2-MdmX inh,PP1 counter,PP5 primary,Mdm2-MdmX conf,Full FLuc ctr
CC(CCc1ccccc1)NC(=O)COC(=O)c1ccc([N+](=O)[O-])cc1 (stereo not drawn),3,-10,-8,-24,-1,0,/,/
COc1cccc(N(C(=O)Cn2nnc(-c3ccc(Cl)cc3)n2)C(C(=O)NCC2CCCO2)c2ccc(C)cc2)c1 (stereo not drawn),-1,5,-1,56*,-10,-3,-1,/
COc1cc(/C=N/O)ccc1OCc1ccc(C(=O)O)cc1,-1,-8,-10,83*,6,1,78*,21
COc1ccc(C2c3ccc4ccccc4c3Oc3ncn(CCCO)c(=N)c32)cc1 (stereo not drawn),8,27,6,93*,0,3,30,/
O=C1C(=C2SCCCS2)CC/C1=C\c1ccc(F)cc1,8,-4,36,82*,-1,4,81*,26
NCCC(=O)N1c2ccccc2Sc2ccccc21,-4,-17,-1,34,5,2,/,/
COc1cccc(NCc2cc3c(C(C)(C)C)nn(-c4ccccc4)c3[nH]c2=O)c1,-3,?,-13,-16,4,6,/,/
COC(=O)CSc1nc(-c2ccc(F)cc2)cc(C(F)(F)F)n1,2,-3,-6,10,4,4,/,/
Cc1cccc(C)c1OCC(=O)N/N=C/c1ccc2c(c1)OCO2,10,-6,60,50*,1,-1,59*,56*
CCC(C)(C)NC(=O)C(c1ccc(C)cc1)N(CCN1CCOCC1)C(=O)CNC(=O)c1cccs1 (stereo not drawn),-9,10,-14,-8,-5,-2,/,/
CSc1nnc(-c2cccn(Cc3ccccc3)c2=O)o1,/,-3,-10,-9,2,3,/,/
COc1cccc(-c2ccc(C#N)c(SCC(=O)NCCc3cccc(Cl)c3)n2)c1,-1,2,-13,55*,-5,1,12,/
NS(=O)(=O)c1ccc(CCNC(=O)c2ccc(C#CC3(O)CCCCC3)cc2)cc1,5,31,48,70*,2,1,68*,72*
Cc1ccccc1NC(=O)COC(=O)c1ccc(S(C)(=O)=O)c([N+](=O)[O-])c1,-19,?,-8,55*,0,3,33,/
CCc1c(C)sc2nc(C(C)C)nc(SCC(=O)N3CCc4ccccc4C3)c12,105*,-4,192*,95*,-4,0,58*,74*
O=C1c2cc(CO)cc(O)c2C(=O)c2c(O[C@@H]3OC(CO)[C@@H](O)[C@@H](O)[C@@H]3O)cccc21 (stereo partly drawn),-2,13,-10,11,2,5,/,/
O=C(O)c1cc(NC(=O)c2ccccc2[N+](=O)[O-])ccc1O,-1,36,-9,-3,3,-1,/,/
CCN(CCCNC(=O)CCCOc1cc(=O)n(C)c2ccccc12)Cc1ccccc1,6,0,9,52*,0,4,17,/
C=CCn1c(SCc2nc3ccccc3c(=O)[nH]2)nc2sc3c(c2c1=O)CCCC3,0,-1,18,85*,-7,-1,20,/
COc1ccc(-c2csc3ncnc(NCCN4CCOCC4)c23)cc1,-16,-26,47,61*,-2,0,65*,36*
Cc1ccc2nc(N(CCN3CCOCC3)C(=O)CCS(=O)(=O)c3ccccc3)sc2c1,/,8,-19,19,-1,-2,/,/
C=CCNC(=O)c1ccccc1NC(=O)C1CC(=O)N(C(C)C)C1 (stereo not drawn),2,-4,-1,-23,1,-1,/,/
CCOc1ccc(NC(=O)Nc2nnc(CC(=O)NCc3ccccc3)s2)cc1,1,-4,-1,35,9,-1,/,/
CCn1nnnc1NCc1c(OC)ccc2ccccc12,-4,-1,-9,1,-3,4,/,/
COc1ccc(Nc2nc(N)c(C(=O)c3ccc(F)cc3)s2)cc1,3,41,62,51*,1,4,52*,81*
SMILES,Beta apoptosis,Calb FLC,CSC inhib,Mdm2-MdmX inh,PP1 counter,PP5 primary,Mdm2-MdmX conf,Full FLuc ctr
COc1ccc(C(=O)Nc2nc(-c3ccccc3)c(C(C)=O)s2)c(OC)c1,-10,?,47,58*,-3,1,21,113*
c1ccc2c(-c3ccc(OCCN4CCCCC4)cc3)c(-c3ccsc3)sc2c1,7,/,103*,68*,/,/,25,/
O=C1N(Cc2cccc(Cl)c2)C[C@@H]2C[C@@H](c3c[nH]c4ccccc34)N3CCC[C@@]123,-6,35,0,9,1,1,/,/
CN1CCN(CCCNC(=O)c2cc3c(=O)n(C)c4ccccc4c3s2)CC1,18,2,6,54*,-3,0,32,/
Cc1ccc(O)c(C(=O)c2cnc3c(c2)CN(CCC(C)C)C(=O)N3)c1,16,4,27,54*,10,3,23,/
CCOc1ccc(-n2c(C)c(C(C)=O)c3cc(OC(C)=O)ccc32)cc1,-4,8,-3,76*,3,2,80*,53*
Cc1ccc(C(=O)NN2CCOCC2)cc1,-1,32,-7,-22,1,-1,/,/
O=C(NCC1CCCO1)/C(=C\c1cccc([N+](=O)[O-])c1)NC(=O)c1ccccc1 (stereo not drawn),0,7,-13,17,6,0,/,/
Cc1nn(Cc2ccccc2Cl)c(C)c1C(=O)NCCN1C(=O)S/C(=C\c2ccccc2)C1=O,6,12,29,58*,3,2,7,/
COc1ccc(-n2nc3c(N4CCC(C(=O)N5CCCCCC5)CC4)nnc(C)c3c2C)cc1,0,-5,-1,40,7,1,/,/
COc1ccc(OC)c(/C=C/C(=O)N2C(=O)c3cccc(N)c3C2=O)c1,-32,-7,23,63*,0,2,48*,20
Cc1ccc2c(c1)cc1c(=O)n(CC(=O)NCCN3CCCC3)nc(C)n12,-7,0,24,10,-2,1,/,/
